Measured values: PubChem BioAssay (NCI)
This is part of a sample that, as a whole, favours compounds with a hit. Of some 83,000 tested, about 20% had one in any assay.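 Compound tested at a single concentration for 48 hours in 96-well plates; a percent growth value below 10 was scored as active.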 A number with no mark means an inactive call. Active and inactive are the calls of the source.

test system: IGROV1 ovarian; assay: NCI-60 one-dose screen, 48 h (100 = growth as untreated, 0 = no growth, -100 = all killed); details: 10 µM unless noted

SMILES	growth
COc1ccc(-c2n[nH]nc2-c2cc3ccccc3s2)cc1O	49%
Cn1cc(-c2csc(-c3c[nH]c4ccc(F)cc34)n2)c2cccnc21	41.6%
Nc1c(C(=O)Nc2cccc(Br)c2)sc2nc3c(cc12)C(=O)CCC3	44%
COc1cc(/C=N/Nc2ncnc3c2c(C)nn3-c2ccc(F)cc2)ccc1O	79.5%
Nc1ccccc1NC(=O)c1ccc(CN2CCC/C(=C\c3ccccn3)C2=O)cc1	21.2%
Cc1ccccc1-c1nc(C(Cl)Cl)nc2cc(-c3ccccc3)nn12	59.9%
N#CC1=C(N)Oc2ccc3ccccc3c2C1c1ccccc1 (centres undefined)	25.5%
Cc1csc(-c2ccc3c(c2)COC3(CCCN(C)C)c2ccc(F)cc2)c1 (centres undefined)	17.2%
O=C(O)c1cccc2c1Cc1cc([N+](=O)[O-])ccc1-2	92.3%
COc1ccc(C2C(C#N)=C(N)Oc3c2sc2c(F)cccc32)cc1 (centres undefined)	30.6%
CCCCCCCCNc1cccc2c1C(=O)c1ccccc1C2=O	105%
CC1(C)CC[C@]2(CO)CC[C@]3(C)C(=CC[C@@H]4[C@@]5(C)CC[C@H](NCO)C(C)(C)[C@@H]5CC[C@]43C)[C@@H]2C1	-56% (active)
CNC(=O)c1cc(Oc2ccc3nc(NC(=O)Nc4ccc(Cl)cc4)sc3c2)ccn1	83.6%
O=C(c1ccccc1)C(CN1CCOCC1)c1ccccc1 (centres undefined)	7.53% (active)
NCCn1cc(-c2nc(-c3c[nH]c4ncccc34)cs2)c2ccccc21	50.2%
COc1cc(-c2cc(-c3nc4cc(Cl)c(Cl)cc4[nH]3)[nH]n2)cc(OC)c1OC	87.2%
CC1(n2nnnc2N2CCCN(c3ncccc3N)CC2)CCC1	99.7%
C=CC(=O)N[C@H](Cc1ccc(-c2cc(Cl)cc(Cl)c2)cc1)[C@H](O)[C@@H](O)C(=O)O	96.7%
N#CC1=C(N)Oc2c(sc3c(F)cccc23)C1c1ccc(Cl)cc1 (centres undefined)	33.3%
COc1ccccc1CNc1nc(N)nc2[nH]c3ccc(O)cc3c12	50.9%

SMILES	growth
CCC(c1ccc(OC)cc1)C(CC)c1ccc(O)c(CN2CCCCC2)c1 (centres undefined)	69.6%
C/C(=N\Nc1cc(C)c2cc(C)ccc2n1)c1ccccn1	-35.9% (active)
Cn1cc(-c2csc(-c3c[nH]c4ccccc34)n2)c2cccnc21	42%
Oc1ccc(Nc2ccccc2)cc1	101%
Nc1c(C(=O)Nc2cccc(Cl)c2)sc2ncc(Cl)cc12	79.5%
C(=C\c1c[nH]c2ccccc12)/c1ccc2ccccc2n1	47.8%
COc1ccc(-c2nc3ccccn3c2-c2nc3ccc(Cl)cc3[nH]2)cc1	102%
CC/C(=N/NC(N)=O)c1ccccc1	108%
Cc1ccsc1-c1ccc2c(c1)COC2(CCCN(C)C)c1ccc(F)cc1 (centres undefined)	26.6%
NS(=O)(=O)c1ccc(CCNC(=O)/C=C/c2ccc(Cl)cc2)cc1	91.7%
Cc1ccc(N(CC(=O)Nc2ccc(S(=O)(=O)N3CCC(N4CCCC4)CC3)cc2)S(=O)(=O)c2ccc(Cl)cc2)cc1	51%
CC1(C)NCCC[C@]2(C)[C@H]3CC[C@@H]4[C@H]5[C@H](C(=O)/C=C/c6ccccn6)CC[C@]5(CO)CC[C@@]4(C)[C@]3(C)CC[C@@H]12	63.4%
Fc1ccc2nc(-c3cc(-c4ccc5c(c4)OCO5)n[nH]3)[nH]c2c1	62.3%
O=C(NC(Cc1cn(Cc2ccccc2)cn1)C(=O)O)OCC1c2ccccc2-c2ccccc21 (centres undefined)	105%
Cc1cc(Cl)nc(N(CCCNc2ccnc3cc(Cl)ccc23)Cc2ccco2)n1	15.3%
COc1cc(-c2cc3ncccc3c3nc(OCCN(C)C)c4cccnc4c23)cc(OC)c1OC	9.72% (active)
O=C1CNCCN1	99.7%
c1ccc2[nH]c(-c3ccc(Nc4nc(N5CCCCC5)nc(N5CCOCC5)n4)cc3)nc2c1	51.3%
NC1=NN=C2N(N)C(=O)c3cnn(-c4ccccc4)c3N2c2nc(-c3ccccc3)cc(-c3ccccc3)c21	89%
